According to PubChem BioAssay AID652067 (The Scripps Research Institute Molecular Screening Center, 2013):
About 5,400 (1.5%) of roughly 370,000 compounds were called active.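 Rule for the calls: active = activation above the mean of all tested compounds plus 3 SD (cut at about 5.5% in these data); inactive = the rest.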 Shown is part of a subset that was picked to be rich in actives.

system: DAF-12 nuclear receptor (Haemonchus contortus); experiment: hcDAF-12 driven luciferase reporter activation – cell-based, luminescence, HEK293, lit1-tk-luc reporter, primary screen (AID 652067); details: HEK293 hcDAF-12 lit1-tk-luc reporter, at 6.8 µM, active compounds read high, 0% DMSO, 100% Δ7-dafachronic acid;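 note: 100% = response to 3 µM Δ7-dafachronic acid high control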

activation, inactive:
c1ccc(-c2csc(N3CCc4ccccc4C3)n2)cc1 1.49%
COc1cccc(CNC(=O)[C@H]2CCCN2C(=O)[C@H]2CCCN2C(=O)c2cc(F)cc(F)c2)c1 -1.64%
CCC1CCc2c(sc(NC(C)=O)c2C#N)C1 (configuration not stated) -0.54%
O=C1CC[C@@]23CCCN2C(=O)CCC[C@H]3[C@H]1Cc1ccccc1 -0.12%
COc1ccccc1CCn1cnc(-c2ccccc2)c1C(C)C 0.67%
COc1ccc2c(c1)N(C)/C(=C1/SC(=S)N(NC(C)=O)C1=O)S2 -1.24%
Cc1ccc(NC(=O)N2c3ccccc3SC2c2ccco2)c(C)c1 (configuration not stated) 0.47%
COC(=O)C1=C(C)N(Cc2ccc(F)cc2)C(=S)NC1c1cccc(Cl)c1 (configuration not stated) -0.58%
CSCCC(NC(=O)c1ccco1)C(=O)Nc1cc(C)ccn1 (configuration not stated) 5.45%
COc1ccc(-c2cc(C3CCN(c4ncccc4[N+](=O)[O-])CC3)[nH]n2)cc1 -1.95%
N#Cc1ccc(OCCCN2CCC(C(O)(c3ccccc3)c3ccccc3)CC2)c(F)c1 -0.43%
COC(=O)C1=C(C)NC(=S)NC1c1ccc(OC)cc1 (configuration not stated) -0.46%
Cc1ccc(N)cc1CN1CCN(c2ncc(Cc3ccccc3)cn2)CC1 -1.34%
C/C(=N\N(C)C)c1ccc(OCCOc2ccc([N+](=O)[O-])cc2)cc1 -0.12%
Cc1ccccc1C(=O)OC1OC(=O)C(Cl)=C1Nc1ccccc1 (configuration not stated) -2.44%
CC(C)Cn1c(CCC(=O)O)ccc1-c1cccs1 -0.34%
Clc1ccc(C(Cn2ccnc2)OCc2ccsc2Cl)c(Cl)c1 (configuration not stated) -3.27%
C/C(Cc1ccccc1)=N\NC(=O)CNC(=O)c1ccc2c(c1)OCCO2 -2.46%
C/C(=N\c1nc2ccccc2n1C)c1cc(Cl)ccc1O 4.18%
O=C(NCc1ccco1)/C(=C/c1ccco1)NC(=O)c1ccccc1 -0.96%
COC1=NC2=NCCN2C(OC)=N1 0.26%
Cc1cc(C(=O)OC(C)C(=O)Nc2cccc(S(=O)(=O)N3CCOCC3)c2)c(C)o1 (configuration not stated) -0.06%
O=C(Nc1ccccc1N1CCN(C(=O)c2ccccc2)CC1)c1ccco1 -1.91%
O=C(CSc1nnc(-c2cccc(Cl)c2)n1Cc1ccco1)Nc1ccc(OCc2ccccc2)cc1 -3.78%
COc1ccc(C(=O)CSc2nnc(-c3cnccn3)n2-c2ccc(C)cc2)cc1 -3.92%
O=C1CC(c2ccc3c(c2)OCO3)N=C2N(CC3CC3)C/C(=C/c3ccccc3)N12 (configuration not stated) -3.84%
O=C(Nc1ccc(Br)cc1)OCCN1C(=O)CCC12CCC(c1ccccc1)CC2 (configuration not stated) -1.25%
CCN(c1ccccc1)S(=O)(=O)c1cc(C(=O)NCc2ccccn2)ccc1C -0.36%
COc1ccc(CNC(=O)COc2ccccc2C(=O)c2cnn(-c3ccccc3)c2)cc1OC 3.06%
COc1cccc(Nc2nc(N)c([N+](=O)[O-])c(NCc3ccco3)n2)c1 -3.76%
CC(C)(C)NC(=O)C(c1cccnc1)N(C(=O)c1cnco1)c1ccc(C(C)(C)C)cc1 (configuration not stated) -2.31%
COc1cccc(C(=O)Nc2cc3c(cc2Br)OCCCO3)c1 3.75%
Cc1nc(N2CCCCC2)sc1C=O -0.55%
Cc1ccccc1CN1CCCCC(NC(=O)c2cccc(C#N)c2)C1=O (configuration not stated) -2.63%
COC1=C[C@H](C(=O)NCCNC(C)=O)[C@H](C)[C@@H](c2ccccc2)CC1=O -2.16%
C[C@@H](CN1C2=NC[C@@H](Cc3ccccc3)N2C[C@H]1Cc1ccc(O)cc1)NC(=O)CCC1CCCCC1 -1.42%
COc1cccc(NC(=O)COC(=O)c2ccc3ccccc3n2)c1 4.16%
CC(=O)c1cc(-c2ccc3ccccc3c2)c(=O)n2c1CCC2 -0.26%
CC(C)CNc1cccc2c1S(=O)(=O)N[C@H](C)CO2 -1.2%
O=C(COC(=O)c1ccco1)Nc1ccc(Cl)cn1 0.13%
COc1ccc(-n2c(SCC(=O)NC3CCCC3)nnc2-c2ccncc2)cc1 -2.34%
O=C(Nc1ccc(N2CCOCC2)c(Cl)c1)c1ccc(S(=O)(=O)N2CCOCC2)cc1 -2.07%
Cc1ccc(Cl)cc1NC(=O)C1CCCN(c2cnccn2)C1 (configuration not stated) -1.45%
CCOP1(=O)C=C(C(C)(C)C)OC1c1ccc(F)cc1 (configuration not stated) -0.68%
CN(Cc1ccccc1Cl)C(=O)C1CCC(=O)N(CCc2cccc(F)c2)C1 (configuration not stated) -0.75%
COC[C@@H]1CCCN1c1ccc2c(c1)O[C@H](C)CCN(C1CC1)S2(=O)=O -0.65%
Cc1c(C=O)c2ccccc2n1CCOc1ccccc1 -3.86%
CC1CC(C)CN(CCC(=O)Nc2ccc3c(c2)CCC3)C1 (configuration not stated) 0.05%
Cc1ccc(Cn2cc(COC(=O)N(C)Cc3ccccc3)nn2)cc1 -1.15%
Cc1ccc2nc(NC(=O)C3CSC4(C)CCC(=O)N34)sc2c1 (configuration not stated) -0.71%
O=C(c1cc(C2CCCCN2S(=O)(=O)c2ccccc2)on1)N1CCOCC1 (configuration not stated) -0.3%
C=CCn1c(SCC(N)=O)nnc1-c1ccccc1OC -0.44%
CC(=O)C1C(c2ccc(Cl)cc2)c2c(n[nH]c2C)CC1(C)O (configuration not stated) -0.09%
Cc1ccc2nc(CN(C)C(=O)[C@@H](Cc3ccccc3)NC(=O)[C@H]3O[C@@H](n4ccc(=O)[nH]c4=O)[C@H](O)[C@@H]3O)[nH]c2c1 0.21%
CC(=O)/C(=N\Nc1ccc(Cl)cc1Cl)Sc1cccc2cccnc12 -1.47%
O=C(NC1CCC1)c1ccc(C#CC2CC2)cn1 1.58%
CC(OC(=O)CNC(=O)c1ccco1)C(=O)Nc1ccc(Cl)cn1 (configuration not stated) -2.11%
CC(=O)c1ccc(S(=O)(=O)NCC2CCN(C(=O)C(=O)c3cccs3)CC2)cc1 -1.54%
O=C(Cn1cnc([N+](=O)[O-])n1)NCCc1ccccc1 1.32%
Cc1ccc(C)c(NC(=O)COC(=O)Cn2c(C)csc2=O)c1 -0.15%
C/C(=N\NC(=S)NCc1ccccc1)c1ccc(Cl)cc1 -0.65%
O=C1C(=O)N(Cc2ccc(-c3ccsc3)cc2)c2ccc(OC(F)(F)F)cc21 1.15%
CCCCc1nc2ccccc2c(NC(=O)CN2CCN(C)CC2)c1CCC 0.46%
COC(=O)C1=C(C)N(Cc2ccc(C(F)(F)F)cc2)C(=NCc2ccc(C(F)(F)F)cc2)NC1c1cccc(Cl)c1 (configuration not stated) -0.62%
CC(Sc1nnc(CNC(=O)c2ccccc2F)n1C)C(=O)Nc1nccs1 (configuration not stated) -0.26%
COCCCNc1nc2ccccc2nc1NS(=O)(=O)c1ccc(F)cc1 4.77%
CCOC(=O)c1cccc(NC(=O)CN(C)S(=O)(=O)c2ccc(-c3cocn3)s2)c1 -1.38%
COc1ccccc1OCC(=O)OCc1cc(-c2ccco2)on1 -2.08%
O=S(=O)(c1ccc2c(c1)OCCCO2)N1CCN(S(=O)(=O)c2c(F)cccc2F)CC1 -1.98%
CN(C)c1nc(N)nc(CSc2ccccn2)n1 0.13%
CCn1c(=O)n2n(c1=O)[C@@]1(C=C3CCCC[C@H]32)N=C(NC(=O)c2ccccc2)N(Cc2ccccc2)[C@H]1Cc1ccccc1 -1.71%
CCCCN(CC)C(=O)c1ccccc1Oc1ccccc1 -2.5%

activation, active:
C=CCn1c(=NC(=O)c2cccs2)sc2cc(NC(C)=O)ccc21 6.19%
CCCCn1c(N)c(N(CC(C)C)C(=O)c2cccc(S(=O)(=O)N3CC(C)OC(C)C3)c2)c(=O)[nH]c1=O (configuration not stated) 6.01%
Nc1ccc(C(=O)Nc2ccccc2N)cc1 10.3%
N#Cc1c(NC(=O)C2CCCO2)sc2c1CCCCC2 (configuration not stated) 6.65%
O=C(NCC(=O)N1CCN(c2ccccc2O)CC1)c1ccc2ccccc2c1 6.1%
Cc1ccc(C)c(NC(=O)C(OC(=O)c2ccc(C)s2)c2ccccc2)c1 (configuration not stated) 5.84%
CC(=O)N1C(=O)/C(=C2\SC(=S)N(NC(=O)c3ccc(O)cc3)C2=O)c2ccccc21 8.31%
CCc1cc2c(=O)c(-c3ccon3)c(N)oc2cc1OC 7.31%
COc1cccc(-n2c(=S)[nH]c3c(oc4ccccc43)c2=O)c1 5.86%
COc1cccc(-c2nc3cc(C)ccc3o2)c1 14.7%
CC(C)c1ccc(Nc2ncccc2C#N)cc1 5.74%
O=C(CSC(=S)N1CCOCC1)c1ccccc1 6.9%
Cc1csc(NC(=O)c2ccc(C)s2)n1 6.44%
Cc1cccc(/C(N)=N/OC(=O)c2ccccc2Cl)c1 10.8%
Cc1cc(C)nc(Nc2n[nH]c(-c3ccccc3N)n2)n1 8.9%
O=C(NCCOc1ccccc1)c1ccccc1F 6.22%
CC(C)CC(=O)N/C(N)=N/c1nc2ccccc2s1 8.5%
Oc1cccc2ccc(/C=C/c3ccc(Br)s3)nc12 10.2%
Cc1cc(C)c(/C=C2\C(=O)Nc3ccccc32)[nH]1 6.61%
Cc1nc2cc(NC(=O)Nc3cccc(F)c3)ccc2n1C 11.1%
